According to the supplement of paper PMC4022240:
± gives the standard deviation.

T1: HaloTag-ATRX ADD domain (163-292)
T1 chain: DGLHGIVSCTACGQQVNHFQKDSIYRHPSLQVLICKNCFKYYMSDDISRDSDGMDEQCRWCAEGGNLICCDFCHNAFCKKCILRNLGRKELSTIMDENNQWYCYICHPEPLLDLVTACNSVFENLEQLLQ


Target: T1, HaloTag-ATRX ADD domain (163-292)
Assay: peptide microarray binding signal (635 nm), min-max normalized on array (fraction of array maximum); higher = stronger binding
Conditions: peptide region: Unmod H1 variant; binder concentration: 50 nM
Procedure, shortened: (§1)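 Two probe formats were used for 1 h at 4°C: biotin-labelled HaloTag reader fusions (10 nM to 1 μM) with streptavidin-Alexa Fluor 647, and rabbit histone antibodies (1:10,000 to 1:2,000) with anti-rabbit Alexa 647. Both were applied to nitrocellulose arrays of histone 13-mer peptide–cellulose conjugates printed in triplicate with a Cy3 tracer and blocked overnight at 4°C. Signal was read at 635 nm and misprints at 532 nm on an Axon GenePix 4000B. Binding signal is expressed as the triplicate-spot mean intensity, min-max scaled for each library.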
TKTKATGASKKLK [Unmod H1 variant T K T K A T G A S K K L K] was tested, and the “peptide microarray binding signal” value was 0.032 ± 0.02. SKKSVKTPKKAKK [Unmod H1 variant S K K S V K T P K K A K K] was tested, and the “peptide microarray binding signal” value was 0.0224 ± 0.0075. In the case of KSPAKAKAVKPKA [Unmod H1 variant K S P A K A K A V K P K A], the “peptide microarray binding signal” value is reported as 0.0194 ± 0.0034. LNKKASSVETKPG [Unmod H1 variant L N K K A S S V E T K P G] was tested, and the “peptide microarray binding signal” value was 0.0199 ± 0.0032. With LKKALAAAGYDVE [Unmod H1 variant L K K A L A A A G Y D V E] the “peptide microarray binding signal” value was 0.0162 ± 0.00021.

Same assay, conditions: peptide region: Unmod H1 variant; binder concentration: 500 nM
TKTKATGASKKLK [Unmod H1 variant T K T K A T G A S K K L K] was tested, and the “peptide microarray binding signal” value was 0.0136 ± 0.00069. With SKKSVKTPKKAKK [Unmod H1 variant S K K S V K T P K K A K K] the “peptide microarray binding signal” value was 0.00633 ± 9.9e-05. In the case of KSPAKAKAVKPKA [Unmod H1 variant K S P A K A K A V K P K A], the “peptide microarray binding signal” value is reported as 0.00619 ± 0.00021. With LNKKASSVETKPG [Unmod H1 variant L N K K A S S V E T K P G] the “peptide microarray binding signal” value was 0.0256 ± 0.00069. With LKKALAAAGYDVE [Unmod H1 variant L K K A L A A A G Y D V E] the “peptide microarray binding signal” value was 0.0149 ± 0.00063.

Each binder was assayed against HaloTag-ING2 PHD (mouse Ing2 200-280) in the same assay as above. Conditions: peptide region: Unmod H1 variant; binder concentration: 10 nM.
Procedure, shortened: as §1
For TKTKATGASKKLK [Unmod H1 variant T K T K A T G A S K K L K], the “peptide microarray binding signal” value was 0.00257 ± 9.1e-05. In the case of SKKSVKTPKKAKK [Unmod H1 variant S K K S V K T P K K A K K], the “peptide microarray binding signal” value is reported as 0.00113 ± 3.2e-05. With KSPAKAKAVKPKA [Unmod H1 variant K S P A K A K A V K P K A] the “peptide microarray binding signal” value was 0.00167 ± 3.4e-05. For LNKKASSVETKPG [Unmod H1 variant L N K K A S S V E T K P G], the “peptide microarray binding signal” value was 0.00776 ± 0.0013. With LKKALAAAGYDVE [Unmod H1 variant L K K A L A A A G Y D V E] the “peptide microarray binding signal” value was 0.00322 ± 3.5e-05.

Same assay, conditions: peptide region: Unmod H1 variant; binder concentration: 100 nM
TKTKATGASKKLK [Unmod H1 variant T K T K A T G A S K K L K] was tested, and the “peptide microarray binding signal” value was 0.00829 ± 0.00095. With SKKSVKTPKKAKK [Unmod H1 variant S K K S V K T P K K A K K] the “peptide microarray binding signal” value was 0.00206 ± 0.00011. KSPAKAKAVKPKA [Unmod H1 variant K S P A K A K A V K P K A] was tested, and the “peptide microarray binding signal” value was 0.0159 ± 0.014. With LNKKASSVETKPG [Unmod H1 variant L N K K A S S V E T K P G] the “peptide microarray binding signal” value was 0.0114 ± 0.00013. For LKKALAAAGYDVE [Unmod H1 variant L K K A L A A A G Y D V E], the “peptide microarray binding signal” value was 0.004606 ± 3.8e-05.

The binders below were run against anti-H3K4me3 antibody ab8580 in the same assay as above. Conditions: peptide region: Unmod H1 variant; binder concentration: 1:2,000 dilution.
Procedure, shortened: as §1
TKTKATGASKKLK [Unmod H1 variant T K T K A T G A S K K L K] was tested, and the “peptide microarray binding signal” value was 0.000642 ± 2.2e-05. SKKSVKTPKKAKK [Unmod H1 variant S K K S V K T P K K A K K] was tested, and the “peptide microarray binding signal” value was 0.000359 ± 9.7e-06. For KSPAKAKAVKPKA [Unmod H1 variant K S P A K A K A V K P K A], the “peptide microarray binding signal” value was 0.000283. With LNKKASSVETKPG [Unmod H1 variant L N K K A S S V E T K P G] the “peptide microarray binding signal” value was 0.00126 ± 7.1e-05. For LKKALAAAGYDVE [Unmod H1 variant L K K A L A A A G Y D V E], the “peptide microarray binding signal” value was 0.000982 ± 5.9e-05.

Same assay, conditions: peptide region: Unmod H1 variant; binder concentration: 1:10,000 dilution
In the case of TKTKATGASKKLK [Unmod H1 variant T K T K A T G A S K K L K], the “peptide microarray binding signal” value is reported as 0.001027 ± 1e-05. SKKSVKTPKKAKK [Unmod H1 variant S K K S V K T P K K A K K] was tested, and the “peptide microarray binding signal” value was 0.000628 ± 6.7e-06. With KSPAKAKAVKPKA [Unmod H1 variant K S P A K A K A V K P K A] the “peptide microarray binding signal” value was 0.000571 ± 1.1e-05. With LNKKASSVETKPG [Unmod H1 variant L N K K A S S V E T K P G] the “peptide microarray binding signal” value was 0.00165 ± 3.2e-05. In the case of LKKALAAAGYDVE [Unmod H1 variant L K K A L A A A G Y D V E], the “peptide microarray binding signal” value is reported as 0.001655 ± 1.6e-05.

The binders below were run against anti-H3K9me3 antibody ab8898 in the same assay as above. Conditions: peptide region: Unmod H1 variant; binder concentration: 1:2,000 dilution.
Procedure, shortened: as §1
With TKTKATGASKKLK [Unmod H1 variant T K T K A T G A S K K L K] the “peptide microarray binding signal” value was 0.000181. With SKKSVKTPKKAKK [Unmod H1 variant S K K S V K T P K K A K K] the “peptide microarray binding signal” value was 0.000121 ± 1.3e-06. KSPAKAKAVKPKA [Unmod H1 variant K S P A K A K A V K P K A] was tested, and the “peptide microarray binding signal” value was 0.000196 ± 2.1e-06. For LNKKASSVETKPG [Unmod H1 variant L N K K A S S V E T K P G], the “peptide microarray binding signal” value was 0.000921 ± 2e-05. In the case of LKKALAAAGYDVE [Unmod H1 variant L K K A L A A A G Y D V E], the “peptide microarray binding signal” value is reported as 0.000861 ± 5.4e-05.

Same assay, conditions: peptide region: Unmod H1 variant; binder concentration: 1:10,000 dilution
TKTKATGASKKLK [Unmod H1 variant T K T K A T G A S K K L K] was tested, and the “peptide microarray binding signal” value was 0.000519 ± 5.6e-06. SKKSVKTPKKAKK [Unmod H1 variant S K K S V K T P K K A K K] was tested, and the “peptide microarray binding signal” value was 0.000577 ± 6.2e-06. In the case of KSPAKAKAVKPKA [Unmod H1 variant K S P A K A K A V K P K A], the “peptide microarray binding signal” value is reported as 0.000577 ± 6.2e-06. With LNKKASSVETKPG [Unmod H1 variant L N K K A S S V E T K P G] the “peptide microarray binding signal” value was 0.00127 ± 4.6e-05. LKKALAAAGYDVE [Unmod H1 variant L K K A L A A A G Y D V E] was tested, and the “peptide microarray binding signal” value was 0.001211 ± 1.2e-05.
